A selection: hits, their analogues and other compounds. The true share with any hit is near 8.7%.
Pf growth 48h – P. falciparum growth inhibition at 48 hours (one generation); P. falciparum luciferase growth in erythrocytes, 48 h; 310,000 tested, 5.9% active; Potency, µM (doses to about 28.7 µM), for inactives: at the top dose activity change, negative = inhibition, most hits filed as inhibitors; AID 504832
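Growth was read as firefly luciferase luminescence after a 48 h, 37 C, 5% CO2 exposure of compounds to reporter-bearing P. falciparum cultures (0.1% parasitemia, 2% hematocrit final) in Albumax-supplemented RPMI 1640.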
Vaccinia mCherry – inhibitors of vaccinia virus infection (mCherry reporter signal). 310,000 tested, 0.63% active. Vaccinia virus mCherry reporter infection, fluorescence. Potency, µM (doses to about 36.5 µM), for inactives: at the top dose activity change, negative = inhibition, actives largely listed as inhibitors; calls by dose curve; tested in A549 cells; note: nearly all actives have a fitted effect of over 35% in size
AMA1 RON2 block – disrupts binding of P. falciparum AMA1 to RON2. AlphaScreen AMA1-biotinylated RON2 peptide binding. AID 720542. 360,000 tested, 0.2% active. Potency, µM (series often up to 58.2 µM), for the others: top-dose activity change, negative = inhibition, hits mostly inhibitors;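 note: 0% = vehicle wells and -100% = peptide control; nearly all actives have a fitted effect of over 45% in size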
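AMA1 (3D7) with his tag at 25 nM final met compounds first, then biotinylated RON2 peptide at 25 nM; detection used donor plus acceptor beads, 10 µg/mL apiece, read by AlphaScreen after 30 min at room temperature.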
Pf growth 96h – P. falciparum growth inhibition at 96 hour, primary screen for plastid delayed-death inhibitors; P. falciparum luciferase reporter growth, 96 h; Potency, µM (series often up to 28.7 µM), for the others: at the top dose activity change, negative = inhibition, usual class: inhibitors; 320,000 tested, 6.9% active; AID 504834
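Plates of compound plus infected erythrocytes (2% hematocrit, 0.05% parasitemia final) incubate 96 hours, 37 C, 5% CO2. Detection reagent added; reduced luminescence from the parasites' luciferase reporter flags inhibition.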
VACV Venus inh – inhibitors of vaccinia virus (Venus reporter); Vaccinia virus Venus reporter expression, fluorescence; Potency, µM (titrated, usually from 36.5 µM), inactives show top-dose activity change, negative = inhibition, most hits filed as inhibitors; 330,000 tested, 0.46% active; calls by dose curve; tested in A549 cells; note: nearly all actives have a fitted effect of over 30% in size
Active calls of the source: *; i = inactive; u = inconclusive; x = not tested or not shown; [ ] = remark or other dose. Unless noted, calls come from the whole dose curve; as a rule, active = well fitted curve in the direction sought with a large enough effect; inconclusive = small, poorly fitted or top-dose-only effect, or another doubt; inactive = no such curve, though single readings can be large; an effect the other way counts as inactive or inconclusive. Unless noted, % is set by controls: 0 for no effect and ±100 for the full control effect; potency is the fitted concentration of half-maximal effect.

SMILES	Pf growth 48h	Vaccinia mCherry	AMA1 RON2 block	Pf growth 96h	VACV Venus inh
O=C(c1cc(NC(=O)C23CC4CC(CC(C4)C2)C3)cc(NC(=O)C23CC4CC(CC(C4)C2)C3)c1)N1CCCCC1	1.9µM*	x	-6%	1.5µM*	x
CCCCn1c(=N)c(S(=O)(=O)c2ccc(Cl)cc2)cc2c(=O)n3cccc(C)c3nc21	x	-7%	x	x	-2%
CN=C(c1ccco1)n1c(=S)nc(-c2ccco2)n(C)c1=S	9%	u	3%	30%	13µM*
c1ccc(N2CCN(c3nc(-c4ccccn4)nc4ccccc34)CC2)cc1	1.9µM*	u	-11%	2.9µM*	u
COc1ccc(CNC(=O)c2cnn(-c3nccc(-c4ccco4)n3)c2C)cc1OC	x	u	x	x	-14%
O=C1NC(=S)N(c2ccccc2)C(=O)/C1=C/c1ccco1	16%	i	8.9µM*	-12%	30%
N#CC(C#N)=C(N)CSc1cccc[n+]1[O-]	5.2µM*	i	-2%	12µM*	3%
Nc1nc(SCC(=O)c2cc3ccccc3o2)n[nH]1	0%	i	38%	59%	-2%
COc1ccc(CCNC(=O)COc2ccc(S(=O)(=O)NC3CCCCC3)cc2Cl)cc1	13µM*	i	0%	u	u
Cc1cccc(Nc2nc(N)nc(CN3CCN(c4ccc(F)cc4)CC3)n2)c1	u	x	-13%	10µM*	x
COc1ccc(S(=O)(=O)N(CC(=O)Nc2cccc(C(F)(F)F)c2)c2ccc(C)cc2)cc1	x	-19%	x	x	u
CC(C)c1ccc(NC(=S)NN2C(C)CCCC2C)cc1 (centres undefined)	u	-8%	95%	6.6µM*	-19%
Cc1ccc(CNC(=O)c2cccn2-c2nnc(N3CCCCC3)s2)cc1	x	-9%	x	x	-4%
COc1ccc(-c2cc(OC(=O)c3ccccc3Cl)c3c(C)oc(C)c3c(=O)c2)cc1OC	x	-7%	x	x	18%
COc1ccc(CSc2nnc3[nH]c(=O)cc(N)n23)cc1	-25%	-6%	-4%	20%	-1%
COC(=O)C1=Nc2ccccc2/C1=C\c1c(O)n(-c2ccc(Br)cc2)c(=O)[nH]c1=O	14%	-10%	8%[11.6 µM]	8%	-4%
Cc1ccc(Cl)cc1-n1c(=O)cc(N2CCN(c3ccccc3)CC2)[nH]c1=O	x	2%	x	x	-4%
COc1ccc(CCNc2cc(C)nc3c(-c4ccccc4OC)cnn23)cc1OC	13µM*	-14%	52%	u	-12%
CCOc1ccc(NS(=O)(=O)c2cc(OCC(N)=O)c(C)cc2Cl)cc1	1.5µM*	-14%	-10%	3.7µM*	-22%
COc1ccc(OC)c(-n2nnnc2SCC(=O)Nc2ccc3c(c2)OCCO3)c1	31%	-6%	0%	10µM*	-9%
CCOC(=O)C(C)n1cnc2c(nnn2-c2ccc(C)cc2)c1=O (centres undefined)	x	-11%	0%	7.4µM*	-2%
CCc1ccccc1NC(=O)c1cc2nc(-c3ccc(Br)cc3)cc(C(F)(F)F)n2n1	x	-3%	x	x	-12%
COc1cc2c(cc1OC)-c1cc(NC3CCCC3)nc(=O)n1CC2	u	x	-9%	6%[5.75 µM]	x
CC1CCN(S(=O)(=O)c2ccc3c(c2)N(CC(=O)N2CCN(c4ccc(Cl)cc4)CC2)C(=O)CO3)CC1	x	-9%	x	x	-5%
COc1ncnc2c1ncn2CCCNCC(c1ccccc1)c1ccccc1	x	-13%	8%	x	-13%
SMILES	Pf growth 48h	Vaccinia mCherry	AMA1 RON2 block	Pf growth 96h	VACV Venus inh
Cc1ccccc1-c1nn2c(=O)cc(CN3CCN(C(=O)/C=C/c4ccccc4)CC3)nc2s1	x	-29%	x	x	-28%
O=C(CCc1nnc2n(Cc3ccccc3Cl)c(=O)c3ccccc3n12)Nc1ccc(F)cc1	x	10µM*	x	x	10µM*
Cc1ccc(S(=O)(=O)C2(C(=O)Nc3ccc(Cl)c(C(F)(F)F)c3)CC2)cc1	x	-12%	x	x	-11%
COc1ccc(CN(CCCN)c2ccc(Br)cn2)cc1	x	-24%	x	x	-20%
CN(C)CCCNS(=O)(=O)c1ccc(NC2CCCCCC2)c([N+](=O)[O-])c1	u	8.9µM*	-5%	u	-19%
CCN(CC)CCOc1ccc2c(c1)C(=O)c1cc(OCCN(CC)CC)ccc1-2	4.3µM*	-23%	x	6µM*	-20%
CCc1ccc(S(=O)(=O)c2cn(CC(=O)Nc3ccc(C)cc3)c3ccccc3c2=O)cc1	x	-2%	x	x	-8%
C=CCn1c(CSc2nnc(-c3ccccc3)n2C)n[nH]c1=S	u	-24%[7.34 µM]	32%	-20%	-1%[7.34 µM]
CC(C)N1CCc2c(sc(NC(=O)C3CCCCC3)c2C(N)=O)C1	u	u	6%	u	13µM*
CCOC(=O)c1c(C)n(-c2ccc(C)cc2)c2ccc(OCC(O)CNCC3CCCO3)cc12 (centres undefined)	u	x	-30%	3.3µM*	x
CCOC(=O)c1c[nH]c2c3c(ccc2c1=O)CCCC3	0.33µM*	x	-8%	u	x
Cc1cc(OCC(=O)N2CCC(c3nc4ccccc4s3)CC2)ccc1Cl	x	-8%	x	x	1%
COc1ccccc1CNC(=O)Cn1c(=O)nc(-c2ccccc2)c2ccccc21	x	-14%	x	x	-7%
O=C(NCCc1nc2ccccc2n1Cc1ccccc1)c1ccco1	x	-15%	x	x	0%
COc1cc(/C=C/C(=O)NCCc2ccc(S(N)(=O)=O)cc2)ccc1OCC#N	u	x	0%	12µM*	x
CCOC(=O)c1cccc(NC(=O)c2cc(CN3CCOCC3)on2)c1	x	4%	x	x	-2%
CCc1ccc(NC(=S)NC2CC3CCCC(C2)N3Cc2ccccc2)cc1 (centres undefined)	6.6µM*	x	-5%	u	x
Clc1ccc(-n2cccc2CN2CCc3c([nH]c4ccccc34)C2c2ccccn2)nc1 (centres undefined)	9.3µM*	x	19%	10µM*	x
CCOC(=O)C(C)n1cnc2c(nnn2Cc2ccc(Cl)cc2)c1=O (centres undefined)	x	x	6%	8.3µM*	x
CCOC(=O)C1CCC(CN(Cc2ccc(OC)cc2)S(=O)(=O)c2ccc(F)c(C(=O)Nc3ccc(C)c(C)c3)c2)CC1 (centres undefined)	x	-3%	x	x	-5%
CCOP(=O)(OCC)C(Nc1cccc([N+](=O)[O-])c1)c1ccc(OC)cc1 (centres undefined)	u	-8%[7.34 µM]	-15%	u	-15%[7.34 µM]
Cc1ccc2onc(CC(=O)N3CCN(c4cccc(Cl)c4)CC3)c2c1	x	2%	x	x	1%

Screening results (PubChem)
